In PubChem BioAssay AID1159580 (chemical genetic matrix, 2015):
Among all 5,500 compounds or so, about 2,000 (36%) were called active. Another 18% or so got no clear call; they are omitted. Cut-off read from the data, not from the text of the source: active = normalized growth mostly below about 0.91 (no sharp cut-off); inconclusive = no clear call, values can overlap the other calls; inactive = mostly above about 0.92. The list shows a part of the results.

Assay: chemical genetic growth profiling, strain panel (AID 1159580);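 note: tested at 20 µM; growth read once vehicle control cultures reached saturation at 30 °C; 1 = growth at the plate median or of vehicle wells; lower values mean less growth of the strain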
Conditions: growth OD

Measured: normalized growth

CCOP(=S)(OCC)Oc1ccc2c(C)c(Cl)c(=O)oc2c1
inactive: S. cerevisiae deletion strains, locus YJR075W, strain HOC1, active compounds read low 0.945 | S. cerevisiae deletion strains, locus YKL009W, strain mrt4, active compounds read low 0.952 | S. cerevisiae deletion strains, locus YKL068W, active compounds read low 0.985 | S. cerevisiae deletion strains, locus YKL085W, strain MDH1 (second series), active compounds read low 0.982 | S. cerevisiae deletion strains, locus YKL085W, strain MDH1, active compounds read low 0.982 | S. cerevisiae deletion strains, locus YKL160W, strain elf1, active compounds read low 1 | S. cerevisiae deletion strains, locus YKL190W, strain CNB1, active compounds read low 0.983 | S. cerevisiae deletion strains, locus YKR001C, strain vps1, active compounds read low 0.981 | S. cerevisiae deletion strains, locus YKR026C, strain gcn3, active compounds read low 0.944 | S. cerevisiae deletion strains, locus YKR091W, strain srl3, active compounds read low 0.973 | S. cerevisiae deletion strains, locus YLL001W, strain dnm1, active compounds read low 0.988 | S. cerevisiae deletion strains, locus YLL026W, active compounds read low 0.946 | S. cerevisiae deletion strains, locus YLL041C, strain sdh2, active compounds read low 0.956 | S. cerevisiae deletion strains, locus YLR027C, strain aat2, active compounds read low 0.935 | S. cerevisiae deletion strains, locus YLR039C, strain RIC1, active compounds read low 0.94 | S. cerevisiae deletion strains, locus YLR058C, strain SHM2, active compounds read low 0.971 | S. cerevisiae deletion strains, locus YLR102C, strain apc9, active compounds read low 0.985 | S. cerevisiae deletion strains, locus YLR113W, strain HOG1, active compounds read low 0.936 | S. cerevisiae deletion strains, locus YLR221C, strain rsa3, active compounds read low 0.933 | S. cerevisiae deletion strains, locus YLR258W, strain gsy2, active compounds read low 0.969 | S. cerevisiae deletion strains, locus YLR262C, strain YPT6 (second series), active compounds read low 0.976 | S. cerevisiae deletion strains, locus YLR262C, strain YPT6, active compounds read low 0.929 | S. cerevisiae deletion strains, locus YLR268W, strain sec22, active compounds read low 0.965 | S. cerevisiae deletion strains, locus YLR320W, strain mms22, active compounds read low 0.914 | S. cerevisiae deletion strains, locus YLR330W, strain CHS5, active compounds read low 0.979 | S. cerevisiae deletion strains, locus YLR342W, strain FKS1 (second series), active compounds read low 1.01 | S. cerevisiae deletion strains, locus YLR342W, strain FKS1, active compounds read low 0.961 | S. cerevisiae deletion strains, locus YLR357W, strain rsc2, active compounds read low 0.972 | S. cerevisiae deletion strains, locus YLR370C, strain arc18, active compounds read low 0.944 | S. cerevisiae deletion strains, locus YLR371W, strain rom2, active compounds read low 0.993 | S. cerevisiae deletion strains, locus YLR384C, strain iki3, active compounds read low 0.983 | S. cerevisiae deletion strains, locus YLR418C, strain cdc73, active compounds read low 0.956 | S. cerevisiae deletion strains, locus YML016C, strain PPZ1, active compounds read low 0.983 | S. cerevisiae deletion strains, locus YML032C, strain rad52, active compounds read low 0.979 | S. cerevisiae deletion strains, locus YML120C, strain ndi1, active compounds read low 0.962 | S. cerevisiae deletion strains, locus YML124C, strain tub3, active compounds read low 0.986 | S. cerevisiae deletion strains, locus YMR058W, strain fet3, active compounds read low 0.957 | S. cerevisiae deletion strains, locus YMR078C, strain ctf18, active compounds read low 0.979 | S. cerevisiae deletion strains, locus YMR125W, strain sto1, active compounds read low 0.97 | S. cerevisiae deletion strains, locus YMR129W, active compounds read low 0.97 | S. cerevisiae deletion strains, locus YMR205C, strain PFK2, active compounds read low 0.955 | S. cerevisiae deletion strains, locus YMR223W, strain ubp8, active compounds read low 0.987 | S. cerevisiae deletion strains, locus YMR231W, strain pep5, active compounds read low 0.948 | S. cerevisiae deletion strains, locus YMR263W, strain SAP30, active compounds read low 0.972 | S. cerevisiae deletion strains, locus YMR307W, strain GAS1, active compounds read low 0.894 | S. cerevisiae deletion strains, locus YNL067W, strain RPL9B, active compounds read low 0.981 | S. cerevisiae deletion strains, locus YNL071W, strain lat1, active compounds read low 0.944 | S. cerevisiae deletion strains, locus YNL128W, strain TEP1, active compounds read low 0.952 | S. cerevisiae deletion strains, locus YNL153C, strain GIM3, active compounds read low 0.972 | S. cerevisiae deletion strains, locus YNL183C, strain NPR1, active compounds read low 0.974 | S. cerevisiae deletion strains, locus YNL209W, strain ssb2, active compounds read low 0.957 | S. cerevisiae deletion strains, locus YNL233W, strain BNI4, active compounds read low 0.959 | S. cerevisiae deletion strains, locus YNL248C, strain rpa49, active compounds read low 0.96 | S. cerevisiae deletion strains, locus YNL250W, strain rad50, active compounds read low 0.98 | S. cerevisiae deletion strains, locus YNL271C, strain bni1, active compounds read low 0.99 | S. cerevisiae deletion strains, locus YNL298W, strain CLA4, active compounds read low 0.979 | S. cerevisiae deletion strains, locus YNL307C, strain MCK1, active compounds read low 0.981 | S. cerevisiae deletion strains, locus YNL322C, strain KRE1 (second series), active compounds read low 0.932 | S. cerevisiae deletion strains, locus YNL322C, strain KRE1, active compounds read low 0.981 | S. cerevisiae deletion strains, locus YNR049C, strain mso1, active compounds read low 0.954 | S. cerevisiae deletion strains, locus YNR052C, strain pop2, active compounds read low 0.994 | S. cerevisiae deletion strains, locus YOL006C, strain TOP1, active compounds read low 0.884 | S. cerevisiae deletion strains, locus YOL012C, strain htz1 1.3 | S. cerevisiae deletion strains, locus YOL147C, strain pex11, active compounds read low 0.993 | S. cerevisiae deletion strains, locus YOR001W, strain rrp6, active compounds read low 0.95 | S. cerevisiae deletion strains, locus YOR061W, strain CKA2, active compounds read low 0.961 | S. cerevisiae deletion strains, locus YOR069W, strain VPS5, active compounds read low 0.979 | S. cerevisiae deletion strains, locus YOR070C, strain gyp1, active compounds read low 0.994 | S. cerevisiae deletion strains, locus YOR080W, strain dia2, active compounds read low 0.959 | S. cerevisiae deletion strains, locus YOR083W, strain WHI5, active compounds read low 0.991 | S. cerevisiae deletion strains, locus YOR106W, strain vam3, active compounds read low 0.939 | S. cerevisiae deletion strains, locus YOR136W, strain idh2, active compounds read low 0.977 | S. cerevisiae deletion strains, locus YOR144C, strain elg1, active compounds read low 0.985 | S. cerevisiae deletion strains, locus YOR184W, strain ser1, active compounds read low 0.976 | S. cerevisiae deletion strains, locus YOR231W, strain MKK1, active compounds read low 1.03 | S. cerevisiae deletion strains, locus YOR265W, strain rbl2, active compounds read low 0.94 | S. cerevisiae deletion strains, locus YOR270C, strain vph1, active compounds read low 0.904 | S. cerevisiae deletion strains, locus YOR290C, strain snf2, active compounds read low 0.928 | S. cerevisiae deletion strains, locus YOR316C, strain cot1, active compounds read low 0.971 | S. cerevisiae deletion strains, locus YPL051W, strain arl3, active compounds read low 0.963 | S. cerevisiae deletion strains, locus YPL055C, strain LGE1, active compounds read low 0.948 | S. cerevisiae deletion strains, locus YPL078C, strain atp4, active compounds read low 0.982 | S. cerevisiae deletion strains, locus YPL106C, strain sse1, active compounds read low 0.957 | S. cerevisiae deletion strains, locus YPL240C, strain hsp82, active compounds read low 0.95 | S. cerevisiae deletion strains, locus YPL241C, strain CIN2, active compounds read low 0.982 | S. cerevisiae deletion strains, locus YPL256C, strain CLN2, active compounds read low 1.03 | S. cerevisiae deletion strains, locus YPR119W, strain clb2, active compounds read low 0.983 | S. cerevisiae deletion strains, locus YPR141C, strain kar3, active compounds read low 0.951 | S. cerevisiae deletion strains, locus YPR163C, strain tif3, active compounds read low 0.987 | S. cerevisiae deletion strains, locus YPR167C, strain met16, active compounds read low 0.99 | S. cerevisiae deletion strains, strain wtn01, active compounds read low 0.989 | S. cerevisiae strains, strain wild type, active compounds read low 0.981
